Results as given in PubChem BioAssay (Tox21).
Inconclusive results are not listed. A call without a number means that no potency is given here. Active and inactive are the calls of the source. Unless noted, calls come from the whole dose curve.

Tests used:
[1] = molecular target: Acetylcholinesterase (Homo sapiens) (UniProt P22303); experiment: Acetylcholinesterase (AChE) small molecule antagonists: enzyme-based qHTS assay (AID 1347397); conditions: Potency: AChE enzyme activity inhibition; outcome: AChE enzyme activity inhibition; note: nearly all actives have a fitted effect of over 55% in size
Sequence of Acetylcholinesterase (Homo sapiens) (P22303 whole entry, looked up): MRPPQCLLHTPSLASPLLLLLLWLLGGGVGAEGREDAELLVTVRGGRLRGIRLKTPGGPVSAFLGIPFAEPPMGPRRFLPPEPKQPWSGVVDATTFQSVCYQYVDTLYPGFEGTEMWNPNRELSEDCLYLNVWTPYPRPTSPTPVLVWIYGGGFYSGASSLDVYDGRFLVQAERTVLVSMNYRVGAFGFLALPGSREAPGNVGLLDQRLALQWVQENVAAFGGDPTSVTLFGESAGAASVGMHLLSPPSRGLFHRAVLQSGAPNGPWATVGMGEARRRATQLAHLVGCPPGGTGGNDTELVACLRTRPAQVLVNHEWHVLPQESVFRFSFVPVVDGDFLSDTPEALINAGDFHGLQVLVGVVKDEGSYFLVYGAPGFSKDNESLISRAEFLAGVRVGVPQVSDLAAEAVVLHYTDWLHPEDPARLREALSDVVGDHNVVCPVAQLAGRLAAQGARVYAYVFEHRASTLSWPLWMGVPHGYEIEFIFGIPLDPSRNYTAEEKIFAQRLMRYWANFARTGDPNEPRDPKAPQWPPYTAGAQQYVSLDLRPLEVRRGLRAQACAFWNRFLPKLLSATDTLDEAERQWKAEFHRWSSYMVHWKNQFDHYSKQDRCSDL
Summary of the method: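 Recombinant human AChE (50 mU/mL) preincubated with compound 30 min at room temperature; acetylthiocholine plus DTNB then added, and thiocholine formation read colorimetrically after 10 min at room temperature. DMSO served as vehicle control.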

[2] = molecular target: Acetylcholinesterase (Homo sapiens) (UniProt P22303); experiment: Acetylcholinesterase (AChE) small molecule antagonists: enzyme-based qHTS assay with human liver microsomes (AID 1347399); conditions: Potency: qHTS inhibition; outcome: qHTS inhibition; note: nearly all actives have a fitted effect of over 60% in size
Summary of the method: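 Recombinant human AChE (50 mU/mL in the enzyme mix) and human liver microsomes (0.25 mg/mL final) were preincubated with compound and NADPH (0.25 mg/mL final) for 30 min at 37 C. Acetylthiocholine/DTNB was then added; thiocholine was read colorimetrically after 10 min at room temperature.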

[3] = molecular target: Acetylcholinesterase (Homo sapiens) (UniProt P22303); experiment: Acetylcholinesterase (AChE) small molecule antagonists: fluorescence cell-based qHTS assay (AID 1347398); conditions: Potency: AChE activity; outcome: AChE activity; note: nearly all actives have a fitted effect of over 50% in size; note: potency is the fitted concentration of half-maximal effect
Summary of the method: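 SH-SY5Y cells (2000/well), attached overnight, incubated with compound 30 min at 37 C. Acetylthiocholine plus Thiolite Green then added for 40 min at room temperature. Thiocholine fluorescence (Ex/Em 490/520 nm) reports cellular AChE activity.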

[4] = qHTS assay for small molecules that induce genotoxicity in human embryonic kidney cells expressing luciferase-tagged ATAD5 (AID 651632; active = well fitted curve in the direction sought with a large enough effect in the repeat runs; an effect the other way counts as inactive or inconclusive; note: nearly all actives have a fitted effect of over 15% in size)
Summary of the method: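 HEK293T cells carrying luciferase-tagged ATAD5 were given compound or DMSO vehicle and incubated 16 hr at 37C, 5% CO2. Luciferase activity was read after 30 min at room temperature with Amplite; a rise signals genotoxic stress.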

[5] = qHTS assay for small molecule disruptors of the mitochondrial membrane potential - cell viability (AID 720634);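 note: human HepG2 liver cancer cells; series mostly up to about 83 µM; nearly all actives have a fitted effect of over 20% in size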
Summary of the method: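 HepG2 cells, 2,000 per well, attached overnight, then treated 1 hr at 37 C, 5% CO2. Viability read as ATP by CellTiter-Glo luminescence after 30 min at room temperature. Read in the same wells as the m-MPI membrane-potential dye assay.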

[6] = qHTS assay to test for compound auto fluorescence at 590 nm (red) in HepG2 cells (AID 720674; active = well fitted curve in the direction sought with a large enough effect in the repeat runs; an effect the other way counts as inactive or inconclusive)
Summary of the method: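 Fluorescence at 590 nm emission following 540 nm excitation was recorded from HepG2 wells one hour after compound transfer, with DMSO-only wells as vehicle and Rose Bengal sodium equivalency as the scale.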

[7] = qHTS assay to test for compound auto fluorescence at 535 nm (green) in HepG2 cells (AID 720675; active = well fitted curve in the direction sought with a large enough effect in the repeat runs; an effect the other way counts as inactive or inconclusive)
[8] = qHTS assay to test for compound auto fluorescence at 460 nm (blue) in HEK293 cells (AID 720678; active = well fitted curve in the direction sought with a large enough effect in the repeat runs; an effect the other way counts as inactive or inconclusive)
Summary of the method: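 HEK293 cells (2,000 per well, medium with 10% dialyzed FBS) attached for 4-5 hr at 37C, then received compound and stood overnight at 37C, 5% CO2. Blue fluorescence was read at Ex/Em 405/460 nm and expressed relative to triamterene.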

[9] = qHTS assay to test for compound auto fluorescence at 590 nm (red) in HEK293 cells (AID 720679; active = well fitted curve in the direction sought with a large enough effect in the repeat runs; an effect the other way counts as inactive or inconclusive)
Summary of the method: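 HEK293 cells (2,000/well, medium with 10% dialyzed FBS) attached for 4-5 hr at 37C, received 23 nL compound and were incubated overnight at 37C, 5% CO2. Red fluorescence was then read at 540/590nm Ex/Em, referenced to Rose Bengal sodium.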

[10] = qHTS assay to test for compound auto fluorescence at 535 nm (green) in HEK293 cells (AID 720680; active = well fitted curve in the direction sought with a large enough effect in the repeat runs; an effect the other way counts as inactive or inconclusive)
[11] = qHTS assay to test for compound auto fluorescence at 460 nm (blue) in HEK293 cell free culture (AID 720681; active = well fitted curve in the direction sought with a large enough effect in the repeat runs; an effect the other way counts as inactive or inconclusive)
Summary of the method: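 Compounds were added to cell-free DMEM with 10% FBS and fluorescence read directly. The blue channel used 405 nm excitation and 460 nm emission, with triamterene as the reference fluorophore.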

[12] = qHTS assay to test for compound auto fluorescence at 535 nm (green) in HEK293 cell free culture (AID 720682; active = well fitted curve in the direction sought with a large enough effect in the repeat runs; an effect the other way counts as inactive or inconclusive)
Summary of the method: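 Cell-free medium (DMEM, 10% FBS) receives compound or DMSO by pintool. Plate read directly at Ex 485/Em 535 nm. Signal converted to fluorescein equivalency.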

[13] = qHTS assay to test for compound auto fluorescence at 590 nm (red) in HEK293 cell free culture (AID 720683; active = well fitted curve in the direction sought with a large enough effect in the repeat runs; an effect the other way counts as inactive or inconclusive)
Summary of the method: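 Cell-free wells of DMEM with 10% FBS received compound, and intrinsic fluorescence was read at excitation/emission 540/590 nm. Values expressed as equivalence to Rose Bengal sodium.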

[14] = qHTS assay to test for compound auto fluorescence at 590 nm (red) in HepG2 cell free culture (AID 720684; active = well fitted curve in the direction sought with a large enough effect in the repeat runs; an effect the other way counts as inactive or inconclusive)
Summary of the method: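 Compound was pinned into wells holding MEM with 10% FBS and no cells, and red fluorescence was read at Ex/Em 540/590 nm. Signal is expressed as auto fluorescence equivalency relative to Rose Bengal sodium.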

[15] = qHTS assay to test for compound auto fluorescence at 460 nm (blue) in HepG2 cell free culture (AID 720685; active = well fitted curve in the direction sought with a large enough effect in the repeat runs; an effect the other way counts as inactive or inconclusive)
Summary of the method: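 Compound (23 nL) or DMSO pinned into cell-free MEM with 10% FBS; blue fluorescence read at 405/460 nm excitation/emission, expressed as auto-fluorescence equivalency to triamterene.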

[16] = qHTS assay to test for compound auto fluorescence at 535 nm (green) in HepG2 cell free culture (AID 720686; active = well fitted curve in the direction sought with a large enough effect in the repeat runs; an effect the other way counts as inactive or inconclusive)
[17] = qHTS assay to test for compound auto fluorescence at 460 nm (blue) in HepG2 cells (AID 720687; active = well fitted curve in the direction sought with a large enough effect in the repeat runs; an effect the other way counts as inactive or inconclusive)
Summary of the method: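 HepG2 cells in MEM with 10% FBS, attached overnight at 37 C, were exposed to compound or DMSO for 1 hr at 37 C, 5% CO2. Blue fluorescence was read at 405/460 nm, with triamterene as reference fluorophore.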

[18] = molecular target: Glucocorticoid receptor (Homo sapiens) (UniProt P04150); experiment: qHTS assay to identify small molecule agonists of the glucocorticoid receptor (GR) signaling pathway (AID 720691; active = well fitted activation curve with a large enough effect in the signal ratio in the repeat runs, not every such curve was filed as active; the % refers to the signal ratio)
Sequence of Glucocorticoid receptor (Homo sapiens) (P04150 whole entry, looked up): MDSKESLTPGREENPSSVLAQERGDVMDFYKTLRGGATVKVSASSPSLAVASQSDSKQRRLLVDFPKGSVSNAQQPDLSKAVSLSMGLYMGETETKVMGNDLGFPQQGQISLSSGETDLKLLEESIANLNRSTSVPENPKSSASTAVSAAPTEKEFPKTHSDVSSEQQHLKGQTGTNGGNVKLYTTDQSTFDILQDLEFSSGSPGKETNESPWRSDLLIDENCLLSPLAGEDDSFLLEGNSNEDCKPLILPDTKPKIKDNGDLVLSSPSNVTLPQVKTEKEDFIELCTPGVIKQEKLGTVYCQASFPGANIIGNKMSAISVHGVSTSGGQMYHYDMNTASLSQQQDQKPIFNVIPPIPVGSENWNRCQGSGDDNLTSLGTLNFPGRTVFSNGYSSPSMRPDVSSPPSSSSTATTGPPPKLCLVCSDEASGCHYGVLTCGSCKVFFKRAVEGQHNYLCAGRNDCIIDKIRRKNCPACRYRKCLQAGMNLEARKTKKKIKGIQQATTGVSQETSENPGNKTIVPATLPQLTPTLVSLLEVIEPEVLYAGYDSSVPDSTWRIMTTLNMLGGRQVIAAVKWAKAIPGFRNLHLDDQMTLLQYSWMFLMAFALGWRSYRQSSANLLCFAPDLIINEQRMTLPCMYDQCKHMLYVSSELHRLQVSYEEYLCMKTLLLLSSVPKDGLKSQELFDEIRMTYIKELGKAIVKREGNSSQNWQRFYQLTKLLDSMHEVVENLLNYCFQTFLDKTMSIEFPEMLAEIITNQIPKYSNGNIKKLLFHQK
Summary of the method: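 GR-bla HeLa cells carrying a GRE-driven beta-lactamase reporter, exposed to compounds for 18 h at 37 C. Reporter activation read as fluorescence after 2 h with LiveBLAzer B/G FRET substrate at room temperature.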

[19] = molecular target: Glucocorticoid receptor (Homo sapiens) (UniProt P04150); experiment: qHTS assay to identify small molecule antagonists of the glucocorticoid receptor (GR) signaling pathway (AID 720692; active = well fitted inhibition curve with a large enough effect in the signal ratio in the repeat runs, not every such curve was filed as active; the % refers to the signal ratio)
Summary of the method: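 GR-bla HeLa cells carrying a GRE-driven beta-lactamase reporter received compound after 4 h plating, then dexamethasone (5 nM final). After 18 h at 37C, the FRET substrate was loaded for 2 h at room temperature and fluorescence read.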

[20] = qHTS assay to identify small molecule antagonists of the glucocorticoid receptor (GR) signaling pathway - cell viability counter screen (AID 720693; active = well fitted curve in the direction sought with a large enough effect in the repeat runs; an effect the other way counts as inactive or inconclusive; note: nearly all actives have a fitted effect of over 55% in size)
[21] = qHTS assay to identify small molecule antagonists of the androgen receptor (AR) signaling pathway - cell viability counter screen (AID 743033; active = well fitted curve in the direction sought with a large enough effect in the repeat runs; an effect the other way counts as inactive or inconclusive; note: nearly all actives have a fitted effect of over 45% in size)
[22] = qHTS assay to identify small molecule antagonists of the androgen receptor (AR) signaling pathway using the MDA cell line - cell viability counter screen (AID 743041; active = well fitted curve in the direction sought with a large enough effect in the repeat runs; an effect the other way counts as inactive or inconclusive; note: nearly all actives have a fitted effect of over 45% in size)
Summary of the method: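 MDA-kb2 AR-luc cells (MMTV-luciferase, AR/GR responsive) treated with compounds plus R1881 agonist for 16 h at 37C. CellTiter-Fluor added at 15.5 h; fluorescence read after 30 min in the same wells.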

[23] = molecular target: Estrogen receptor (Homo sapiens) (UniProt P03372); experiment: qHTS assay to identify small molecule antagonists of the estrogen receptor alpha (ER-alpha) signaling pathway (AID 743069; active = well fitted curve in the direction sought with a large enough effect in the signal ratio in the repeat runs, not every such curve was filed as active; the % refers to the signal ratio)
Sequence of Estrogen receptor (Homo sapiens) (P03372 whole entry, looked up): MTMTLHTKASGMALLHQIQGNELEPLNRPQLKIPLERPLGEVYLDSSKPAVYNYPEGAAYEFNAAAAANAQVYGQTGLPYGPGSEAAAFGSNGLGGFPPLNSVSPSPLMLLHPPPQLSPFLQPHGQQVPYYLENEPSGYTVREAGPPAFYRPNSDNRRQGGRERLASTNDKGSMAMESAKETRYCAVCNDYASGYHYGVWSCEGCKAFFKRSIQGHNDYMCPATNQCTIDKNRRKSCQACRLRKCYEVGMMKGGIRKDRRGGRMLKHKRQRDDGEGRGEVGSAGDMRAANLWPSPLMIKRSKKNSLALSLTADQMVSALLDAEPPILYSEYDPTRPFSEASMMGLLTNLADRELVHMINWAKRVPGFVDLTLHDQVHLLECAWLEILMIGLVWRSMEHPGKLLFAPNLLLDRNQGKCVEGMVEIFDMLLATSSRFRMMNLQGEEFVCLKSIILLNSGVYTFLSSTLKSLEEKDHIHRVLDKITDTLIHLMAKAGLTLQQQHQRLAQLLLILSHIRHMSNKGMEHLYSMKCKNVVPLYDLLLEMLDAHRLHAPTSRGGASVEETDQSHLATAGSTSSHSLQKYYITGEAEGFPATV
Summary of the method: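 HEK293 ER-alpha-UAS-bla GripTite cells, held overnight in 2% charcoal-stripped FBS, 5,000 cells/well, preincubated 4 h, then compound plus 17beta-estradiol for 18 h at 37C. Beta-lactamase read by LiveBLAzer B/G FRET substrate, 2 h at room temperature.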

[24] = molecular target: Estrogen receptor (Homo sapiens) (UniProt P03372); experiment: qHTS assay to identify small molecule agonists of the estrogen receptor alpha (ER-alpha) signaling pathway (AID 743075)
[25] = qHTS assay to identify small molecule antagonists of the estrogen receptor alpha (ER-alpha) signaling pathway using the BG1 cell line (AID 743080);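 note: BG1 cells stimulated with 17beta-estradiol alongside compound; series mostly up to about 70 µM; nearly all actives have a fitted effect of over 25% in size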
Summary of the method: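 BG1-Luc-4E2 cells (endogenous full-length ER-alpha, stable 4×ERE-luciferase) were starved 5 days in phenol-red-free medium with 10% charcoal-stripped FBS, plated 24 h, then given compound plus 17beta-estradiol for 21.5 h at 37 C; ONE-Glo luminescence read after 30 min.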

[26] = qHTS assay to identify small molecule antagonists of the estrogen receptor alpha (ER-alpha) signaling pathway using the BG1 cell line - cell viability counter screen (AID 743081; active = well fitted curve in the direction sought with a large enough effect in the repeat runs; an effect the other way counts as inactive or inconclusive;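 note: compound given together with 17beta-estradiol as the ER stimulus; series mostly up to about 70 µM; nearly all actives have a fitted effect of over 45% in size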)
Aromatase (Homo sapiens) = Aromatase (Homo sapiens) (UniProt P11511); experiment: qHTS assay to identify aromatase inhibitors (AID 743083; active = well fitted curve in the direction sought with a large enough effect in the repeat runs; an effect the other way counts as inactive or inconclusive; note: series mostly up to about 70 µM; nearly all actives have a fitted effect of over 55% in size)
Sequence of Aromatase (Homo sapiens) (P11511 whole entry, looked up): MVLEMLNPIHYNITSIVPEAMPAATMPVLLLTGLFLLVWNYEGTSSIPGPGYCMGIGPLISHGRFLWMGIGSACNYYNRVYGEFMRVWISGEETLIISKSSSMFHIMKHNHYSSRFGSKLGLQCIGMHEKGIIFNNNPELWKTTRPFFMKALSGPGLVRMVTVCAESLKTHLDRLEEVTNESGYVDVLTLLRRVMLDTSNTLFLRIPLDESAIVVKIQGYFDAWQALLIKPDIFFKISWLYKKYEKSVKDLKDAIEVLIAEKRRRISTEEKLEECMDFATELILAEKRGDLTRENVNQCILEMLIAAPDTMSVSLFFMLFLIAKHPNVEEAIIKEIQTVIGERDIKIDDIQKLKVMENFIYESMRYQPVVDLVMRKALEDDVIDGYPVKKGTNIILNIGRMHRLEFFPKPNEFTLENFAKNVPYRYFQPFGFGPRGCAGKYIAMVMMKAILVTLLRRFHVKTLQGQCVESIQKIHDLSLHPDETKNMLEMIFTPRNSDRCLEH

[27] = qHTS assay to identify aromatase inhibitors - cell viability counter screen (AID 743084; active = well fitted curve in the direction sought with a large enough effect in the repeat runs; an effect the other way counts as inactive or inconclusive;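 note: cells stimulated with testosterone during compound exposure; nearly all actives have a fitted effect of over 55% in size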)
[28] = molecular target: Aryl hydrocarbon receptor (Homo sapiens) (UniProt P35869); experiment: qHTS assay to identify small molecule that activate the aryl hydrocarbon receptor (AhR) signaling pathway (AID 743085; active = well fitted curve in the direction sought with a large enough effect in the repeat runs; an effect the other way counts as inactive or inconclusive;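 note: HG2L7.5c1 human HepG2 liver cells with stably integrated DRE-driven firefly reporter; series mostly up to about 70 µM; nearly all actives have a fitted effect of over 15% in size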)
Sequence of Aryl hydrocarbon receptor (Homo sapiens) (P35869 whole entry, looked up): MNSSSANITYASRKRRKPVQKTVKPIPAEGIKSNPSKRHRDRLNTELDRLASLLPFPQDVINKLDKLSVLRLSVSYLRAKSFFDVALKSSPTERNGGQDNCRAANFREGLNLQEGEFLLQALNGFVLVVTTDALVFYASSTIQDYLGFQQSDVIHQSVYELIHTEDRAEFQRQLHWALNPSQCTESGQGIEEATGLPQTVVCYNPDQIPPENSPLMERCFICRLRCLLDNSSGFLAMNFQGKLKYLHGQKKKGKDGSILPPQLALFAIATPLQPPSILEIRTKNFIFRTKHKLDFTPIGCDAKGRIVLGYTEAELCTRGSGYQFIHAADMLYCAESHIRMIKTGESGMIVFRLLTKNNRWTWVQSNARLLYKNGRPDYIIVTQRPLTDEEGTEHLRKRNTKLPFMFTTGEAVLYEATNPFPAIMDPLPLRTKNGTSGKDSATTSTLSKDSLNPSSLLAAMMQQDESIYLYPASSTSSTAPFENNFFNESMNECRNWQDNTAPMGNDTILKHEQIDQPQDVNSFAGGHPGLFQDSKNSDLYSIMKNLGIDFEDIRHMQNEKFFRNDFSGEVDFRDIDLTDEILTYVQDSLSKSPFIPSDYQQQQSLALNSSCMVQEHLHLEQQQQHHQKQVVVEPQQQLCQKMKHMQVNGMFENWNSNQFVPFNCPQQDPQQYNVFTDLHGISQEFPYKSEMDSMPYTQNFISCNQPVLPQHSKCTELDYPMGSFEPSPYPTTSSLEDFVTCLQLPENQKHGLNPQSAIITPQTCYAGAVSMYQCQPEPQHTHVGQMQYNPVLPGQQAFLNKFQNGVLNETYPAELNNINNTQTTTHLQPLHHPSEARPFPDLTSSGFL
Summary of the method: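 Luminescence read-out: ONE-Glo reagent, 30 min at room temperature, in HG2L7.5c1 HepG2 reporter cells treated 24 h at 37C. Viability was measured beforehand by CellTiter-Fluor fluorescence after 30 min at 37C.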

[29] = qHTS assay to identify small molecule that activate the aryl hydrocarbon receptor (AhR) signaling pathway - cell viability counter screen (AID 743086; active = well fitted curve in the direction sought with a large enough effect in the repeat runs; an effect the other way counts as inactive or inconclusive;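 note: HepG2 liver cells carrying the AhR DRE luciferase reporter; series mostly up to about 70 µM; nearly all actives have a fitted effect of over 45% in size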)
Summary of the method: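 HepG2-AhR-luc (HG2L7.5c1) cells, 4000/well, treated 24 h at 37 C with compound; viability measured as CellTiter-Fluor fluorescence after 30 min in the same wells as the luciferase read.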

With C[C@@H]1CCC[C@H](C)N1CCCC(O)(c1ccccc1)c1ccccn1 (some centres undefined) the Potency [1] was “inactive” and the Potency [2] was “inactive”.
For CCN(CC)CCNc1ccc(CNC=O)c2sc3ccc(OC)cc3c(=O)c12, the Potency [3] was 39.9 µM (active) and the Potency [2] was “inactive”.
With CNC(C)=O the Potency [1] was “inactive” and the Potency [2] was “inactive”.
With [Cu+] the Potency [3] was “inactive”.
With NS(=O)(=O)c1cc2c(cc1C(F)(F)F)NCNS2(=O)=O the Potency [1] was “inactive” and the Potency [2] was “inactive”.
In the case of C/C=C1/C(=O)C[C@H]2[C@@H]3CCC4=CC(=O)CC[C@]4(C)[C@H]3CC[C@]12C, the Potency [1] is reported as “inactive” and the Potency [2] is reported as “inactive”.
With CCC1=C[C@@H]2CN(C1)Cc1c([nH]c3ccccc13)[C@@](C(=O)OC)(c1cc3c(cc1OC)N(C)[C@H]1[C@@](O)(C(=O)OC)[C@H](OC(C)=O)[C@]4(CC)C=CCN5CC[C@]31[C@@H]54)C2 the Potency [1] was “inactive” and the Potency [2] was “inactive”.
With CCC(=O)Oc1ccc2c(c1)CC[C@@H]1[C@@H]2CC[C@@]2(C)[C@H]1C[C@@H](OC(=O)CC)[C@@H]2OC(=O)CC the Potency [1] was “inactive” and the Potency [2] was “inactive”.
For NC1(c2ccc(-c3nc4ccn5c(=O)[nH]nc5c4cc3-c3ccccc3)cc2)CCC1, the Potency [1] was “inactive” and the Potency [2] was “inactive”.
For NC(=O)C(c1ccccc1)(c1ccccc1)[C@@H]1CCN(CCc2ccc3c(c2)CCO3)C1, the Potency [1] was “inactive” and the Potency [2] was “inactive”.
With c1ccc(-c2ccc(C(c3ccccc3)n3ccnc3)cc2)cc1 (centres undefined) the Potency [3] was “inactive” and the Potency [2] was “inactive”.
For O=C1NC2CCCCN2C12CCN(CCCN1c3ccccc3CCc3ccc(Cl)cc31)CC2 (centres undefined), the Potency [1] was “inactive” and the Potency [2] was “inactive”.
In the case of O=C(CCCN1CCN(c2ccccn2)CC1)c1ccc(F)cc1, the Potency [1] is reported as “inactive” and the Potency [2] is reported as “inactive”.
In the case of CC(C)C[C@@H]1[C@H](c2ccccc2)OC(=O)N1CCCN1CCCCCC1, the Potency [1] is reported as “inactive” and the Potency [2] is reported as “inactive”.
In the case of CCCCOC(=O)[C@@H](C)Oc1ccc(Oc2ccc(C(F)(F)F)cn2)cc1, the Potency [1] is reported as “inactive” and the Potency [2] is reported as “inactive”.
With CN(C(=O)CCCOc1ccc2[nH]c(=O)ccc2c1)C1CCCCC1 the Potency [1] was “inactive” and the Potency [2] was “inactive”.
For N#C/C(=C1/SC[C@@H](c2ccc(Cl)cc2Cl)S1)n1ccnc1, the Potency [1] was “inactive” and the Potency [2] was “inactive”.
In the case of CN(C(=O)c1c(O)c2ccccc2n(C)c1=O)c1ccccc1, the Potency [1] is reported as “inactive” and the Potency [2] is reported as “inactive”.
In the case of N#C/C(=C1\SCC(c2ccccc2Cl)S1)n1ccnc1 (centres undefined), the Potency [1] is reported as “inactive” and the Potency [2] is reported as “inactive”.
For Cc1cc(O)ccc1O, the Potency [3] was 71.8 µM (active) and the Potency [2] was “inactive”.
For COc1ccc2cc1Oc1ccc(cc1)C[C@H]1c3c(cc4c(c3Oc3cc5c(cc3OC)CCN(C)[C@@H]5C2)OCO4)CCN1C, the Potency [1] was “inactive” and the Potency [2] was “inactive”.
For CCN(CC)CCNC(=O)c1cc(Cl)c(N)cc1OC, the Potency [1] was “inactive” and the Potency [2] was “inactive”.
For Clc1ccc2c(c1)CCc1cccnc1C2=C1CCNCC1, the Potency [1] was “inactive” and the Potency [2] was “inactive”.
For COCCOc1cc2cc(C(=O)NC3CCN(C(C)C)CC3)n(CC(=O)Nc3ccc(Cl)cn3)c2cn1, the Potency [1] was “inactive” and the Potency [2] was “inactive”.
In the case of CC[C@@H](O)C(C[C@@H](C)N(C)C)(c1ccccc1)c1ccccc1, the outcome [4] is reported as “inactive”, the outcome [5] is reported as “inactive” and the outcome [6] is reported as “inactive”. For the same compound, the outcome [7] was “inactive”, the outcome [8] was “inactive” and the outcome [9] was “inactive”. The outcome [10] was “inactive”, the outcome [11] was “inactive” and the outcome [12] was “inactive”. The outcome [13] was “inactive”, the outcome [14] was “inactive” and the outcome [15] was “inactive”. The outcome [16] was “inactive”, the outcome [17] was “inactive” and the outcome [18] was “inactive”. For the same compound, the Potency [19] was “inactive”, the Potency [20] was “inactive” and the Potency [21] was “inactive”. The outcome [22] was “inactive”, the outcome [23] was “inactive” and the Potency [24] was “inactive”. For the same compound, the outcome [25] was “inactive”, the Potency [26] was “inactive” and the Potency (Aromatase (Homo sapiens)) was “inactive”. For the same compound, the outcome [27] was “inactive”, the outcome [28] was “inactive” and the Potency [29] was “inactive”.
